A short description of assay [1]: APR_HepG2_CellCycleArrest_24hr: Apredica 24-hour HepG2 Assay for Cell Cycle Arrest (AID 2282905).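 Further: cell cycle arrest scored as ratio of 2N to 4N nuclear DNA content.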 The following applies: imaging, actives raise or lower the signal. The gist of the method: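 Cell cycle arrest is scored from nuclear DNA content measured by high-content imaging of Hoechst 33342-stained HepG2 cells following 24-hour treatment at ten concentrations up to 200 uM, with DMSO as baseline.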

A short description of assay [2]: APR_HepG2_NuclearSize_24hr: Apredica 24-hour HepG2 Assay for Nuclear Size (AID 2282907). The conditions noted are these: high-content imaging, actives raise or lower the signal. The gist of the method: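 Compounds in DMSO (final 0.5%) were added to human HepG2 hepatoma cells at ten concentrations up to 200 uM for 24 hr. Fixed nuclei were stained with Hoechst 33342, and nuclear diameter was quantified from automated images.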

The nature of assay [3]: APR_HepG2_CellLoss_24hr: Apredica 24-hour HepG2 Assay for Cell Loss (AID 2282908).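 On AC50: fit in both directions so a hit may be cell loss or gain.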 The following applies: high-content imaging. The gist of the method:
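Cell number is quantified by fluorescence imaging of Hoechst 33342-stained nuclei following dosing at 0.39–200 uM in 0.5% DMSO. Curves are fitted in both directions from the DMSO baseline.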

Assay [4] is described as follows: APR_HepG2_MicrotubuleCSK_24hr: Apredica 24-hour HepG2 Assay for Microtubule CSK Stabilty (AID 2282909). The conditions noted are these: HepG2 microtubule cytoskeleton imaging, actives raise or lower the signal. The gist of the method: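 Steps: dose HepG2 for 24 h (0.39–200 uM, 0.5% DMSO); fix 30 min in 3.7% formaldehyde at room temperature; permeabilize; stain alpha-tubulin 60 min; image microtubule cytoskeleton at 20x. Signal change fitted in both directions relative to DMSO.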

Assay [5] is described as follows: APR_HepG2_MitoticArrest_24hr: Apredica 24-hour HepG2 Assay for Mitotic Arrest (AID 2282910). The following applies: high-content imaging, actives raise or lower the signal. The gist of the method:
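Compounds are dosed onto HepG2 cells across ten concentrations up to 200 uM for 24 hr. Cells are then fixed in 3.7% formaldehyde, permeabilised, and labelled for phospho-histone H3 and nuclei; images are scored by cell cycle analysis and fitted bidirectionally relative to DMSO.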

Assay [6] is described as follows: APR_HepG2_MitoMembPot_24hr: Apredica 24-hour HepG2 Assay for Mitochondrial Membrane Potential (AID 2282911). The conditions noted are these: imaging, actives raise or lower the signal. The gist of the method:
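Human hepatoma HepG2 cultures received ten compound concentrations up to 200 uM for 24 hr. Membrane-potential dye signal, captured by automated fluorescence microscopy, was scored for gain or loss against DMSO controls.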

Assay [7] can be described thus: APR_HepG2_MitoMass_24hr: Apredica 24-hour HepG2 Assay for Mitochondrial Mass (AID 2282912). The conditions noted are these: high-content imaging, actives raise or lower the signal. The gist of the method:
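The liver line HepG2 was dosed in duplicate across a 0.39–200 uM series, with final DMSO held at 0.5% v/v, and harvested at 24 hr. High-content imaging measured mitochondrial dye staining.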

Assay [8] in a line: APR_HepG2_p53Act_24hr: Apredica 24-hour HepG2 Assay for p53 Activation (AID 2282913).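 Further: p53 protein immunofluorescence averaged per cell in HepG2 with Hoechst nuclei.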 The conditions noted are these: high-content imaging, actives raise or lower the signal. The gist of the method:
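Automated fluorescence imaging quantifies p53 immunostaining in HepG2 cells after a 24 hr exposure (0.39–200 uM, duplicate, 0.5% DMSO). Nuclei are located by Hoechst 33342 staining.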

Assay [9] in a line: APR_HepG2_CellCycleArrest_72hr: Apredica 72-hour HepG2 Assay for Cell Cycle Arrest (AID 2282914). The conditions noted are these: high-content imaging, actives raise or lower the signal. The gist of the method:
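Cell cycle arrest in HepG2 was scored from nuclear DNA content after 72 hr compound treatment (0.39–200 uM). Activity, either gain or loss, was fitted against the DMSO baseline.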

Assay [10] can be described thus: APR_HepG2_CellLoss_72hr: Apredica 72-hour HepG2 Assay for Cell Loss (AID 2282915). The following applies: high-content imaging. The gist of the method:
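Cell number comes from Hoechst 33342-labelled nuclei, imaged at 20x after 3.7% formaldehyde fixation. Dosing was 0.39–200 uM, ten concentrations in duplicate, 0.5% DMSO final, for 72 h. Bidirectional fit relative to DMSO baseline.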

A short description of assay [11]: APR_HepG2_P-H2AX_72hr: Apredica 72-hour HepG2 Assay for H2AX Phosphorylation (AID 2282916).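 Further: phospho-histone H2A.x immunostain intensity per cell marking DNA damage.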 The following applies: imaging, actives raise or lower the signal. The gist of the method:
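Following 72 hr treatment with 0.39–200 uM compound, HepG2 cells were formaldehyde-fixed, permeabilized and stained for phospho-H2A.x; signal was measured by high-content imaging and fitted bidirectionally against DMSO controls.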

A short description of assay [12]: APR_HepG2_MitoMembPot_72hr: Apredica 72-hour HepG2 Assay for Mitochondrial Membrane Potential (AID 2282917). The following applies: imaging, actives raise or lower the signal. The gist of the method:
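Membrane potential read by MitoTracker Red CMXRos (250 nM, 30 min, pre-fixation) fluorescence imaging of HepG2 after 72 hr exposure. Ten concentrations, 0.39–200 uM, duplicate wells, 0.5% DMSO; fitted in both directions against DMSO baseline.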

Assay [13] is described as follows: APR_HepG2_MitoticArrest_72hr: Apredica 72-hour HepG2 Assay for Mitotic Arrest (AID 2282918). The conditions noted are these: high-content imaging, actives raise or lower the signal. The gist of the method:
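Mitotic arrest in HepG2 is scored from phospho-histone H3 staining after 72 hr dosing across 0.39–200 uM, with DMSO at 0.5% v/v. Nuclei are identified by Hoechst 33342 and fluorescence intensity is quantified per cell.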

Assay [14] can be described thus: APR_HepG2_MicrotubuleCSK_72hr: Apredica 72-hour HepG2 Assay for Microtubule CSK Stabilty (AID 2282919). The following applies: HepG2 microtubule cytoskeleton, high-content imaging, actives raise or lower the signal. The gist of the method: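 Read-out is tubulin fluorescence intensity from high-content imaging of HepG2 cells, with nuclei identified by Hoechst 33342. Treatment lasts 72 h at 0.39–200 uM, and curves are fitted bidirectionally against the DMSO negative control.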

The nature of assay [15]: APR_HepG2_P-H2AX_24hr: Apredica 24-hour HepG2 Assay for H2AX Phosphorylation (AID 2282920). The conditions noted are these: high-content imaging, actives raise or lower the signal. The gist of the method: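 Signal comes from a FITC-labeled secondary detecting phospho-histone H2A.x in fixed HepG2 cells, quantified by automated imaging at 20x. Dosing ran 24 hr across 0.39–200 uM with 0.5% v/v DMSO.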

Assay [16] can be described thus: APR_HepG2_StressKinase_72hr: Apredica 72-hour HepG2 Assay for Stress Kinase (AID 2282921). The conditions noted are these: HepG2 stress kinase (phospho-c-Jun) imaging, actives raise or lower the signal. The gist of the method: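 Fluorescence intensity of Cy3-tagged anti-phospho-c-Jun antibody, quantified per cell from Hoechst-defined nuclei across six images per well, served as the read-out following 72 h exposure (0.39–200 uM, 0.5% v/v DMSO).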

Assay [17] can be described thus: APR_HepG2_StressKinase_24hr: Apredica 24-hour HepG2 Assay for Stress Kinase (AID 2282922). The conditions noted are these: HepG2 stress kinase (phospho-c-Jun) imaging, actives raise or lower the signal. The gist of the method: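 HepG2, 24 hr dosing, 0.39–200 uM in duplicate, 0.5% DMSO; formaldehyde fix (3.7%), 0.5% Triton X-100; anti-phospho-c-Jun + Cy3 secondary, Hoechst counterstain; ArrayScan imaging; bidirectional curve fit vs DMSO baseline.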

The nature of assay [18]: APR_HepG2_p53Act_72hr: Apredica 72-hour HepG2 Assay for p53 Activation (AID 2282923).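 Further: average cellular p53 protein immunofluorescence intensity in HepG2 cells.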 The conditions noted are these: high-content imaging, actives raise or lower the signal. The gist of the method: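 HepG2 monolayers receive test compounds in duplicate at ten concentrations (0.39 through 200 uM) for 72 hr. They are then formaldehyde-fixed, antibody-labelled for p53, Hoechst-stained and imaged, with activity fitted bidirectionally versus DMSO.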

Assay [19] can be described thus: APR_HepG2_MitoMass_72hr: Apredica 72-hour HepG2 Assay for Mitochondrial Mass (AID 2282924).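 Further: MitoTracker Red CMXRos stain intensity per cell imaged as mitochondrial mass.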 The conditions noted are these: high-content imaging, actives raise or lower the signal. The gist of the method:
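HepG2, 72 hr cmpd, 10 conc 0.39–200 uM in dup, DMSO 0.5% v/v. MitoTracker Red CMXRos 250 nM 30 min pre-fix; formaldehyde 3.7% fix 30 min RT. HCS imaging, gain/loss fit vs DMSO.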

A short description of assay [20]: APR_HepG2_NuclearSize_72hr: Apredica 72-hour HepG2 Assay for Nuclear Size (AID 2282925). The following applies: high-content imaging, actives raise or lower the signal. The gist of the method: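 HepG2; cpd 0.39–200 uM, 10 conc, duplicate; 72 h; DMSO 0.5% v/v; fix 3.7% formaldehyde 30 min RT; Triton permeabilization; Hoechst 2 ug/mL; HCS imaging 20x; nuclear diameter; gain/loss fit vs DMSO.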

Activity calls are given as the source filed them. How the source made its calls: active means hit-call score of the fitted dose curve at least 0.9, where 1 is the maximum; inactive means score below 0.9.

In general, AC50 refers to the midpoint of the concentration-response curve, whichever way the signal moves.

On to `COc1ccc2cc(S(=O)(=O)N[C@H](CC(=O)N[C@H](Cc3ccc(CN4[C@H](C)CCC[C@@H]4C)cc3)C(=O)N(C)C(C)C)c3ccc4c(c3)OCO4)ccc2c1`, for which the compound was called inactive in [1], in assay [6], in assay [9], in assay [12], in [14] and in assay [17]. Further, the compound was classed as inactive in assay [20]. The AC50 was 28.7 µM (active) in assay [2]; 39.6 µM (active) in assay [3]; 7.6 µM (active) in assay [4]; 16 µM (active) in [5]; 12.7 µM (active) in assay [7]; 20.4 µM (active) in [8]. In addition, the AC50 is 25.3 µM (active) in assay [10]; 13.7 µM (active) in [11]; 11.1 µM (active) in [13]; 21.8 µM (active) in assay [15]; 13.6 µM (active) in assay [16]; 10.7 µM (active) in [18]. The AC50 in [19] is 45 µM (active).
For the compound `Cc1ncc(CO)c(CO)c1O`, the compound was classed as inactive in [1], in assay [2], in assay [3], in assay [4], in [5] and in assay [6]. Besides, the compound was called inactive in [7], in [8], in assay [9], in [10], in [11] and in assay [12]. The outcome in assay [13], in [14], in assay [15], in [16], in [17] and in assay [18] was inactive. Moreover, the compound was classed as inactive in assay [19] and in assay [20].
Turning to `CC(C)(C)c1csc(-c2cc3cc(OCc4ccccc4CC(=O)O)ccc3o2)n1`, the call in assay [1], in assay [2], in assay [3], in [4], in assay [5] and in assay [6] was inactive. Also, the call in assay [7], in [8], in assay [9], in assay [10], in [11] and in assay [12] was inactive. In addition, the call in [13], in assay [14], in assay [15], in assay [16], in assay [17] and in assay [18] was inactive. In addition, the outcome in assay [19] and in assay [20] was inactive.
In the case of `CCCCCCCC[Si](OCC)(OCC)OCC`, the call in [1], in [2], in assay [4], in assay [5], in assay [7] and in assay [8] was inactive. Also, the call in assay [12], in [14], in assay [15], in assay [17] and in [20] was inactive. In addition, the AC50 in assay [3] is 118 µM (active); in assay [6], 29.8 µM (active); in assay [9], 0.03 µM (active); in assay [10] it was 34 µM (active); in assay [11], 19.8 µM (active); in [13], 115 µM (active). The figures for the AC50 in [18] and in [19] were 19.8 µM (active) and 41.2 µM (active), respectively.
Regarding `CCCC(=O)OCCC(C)C`, the outcome in [1], in [2], in [3], in assay [4], in assay [5] and in [6] was inactive. For the same compound, the compound was called inactive in assay [7], in [8], in assay [9], in assay [10], in assay [11] and in assay [12]. The compound was called inactive in [13], in assay [14], in assay [15], in assay [16], in assay [17] and in assay [18]. For the same compound, the compound was classed as inactive in assay [19] and in assay [20].
In the case of `CC(C)(O)c1ccc(CNC(=O)c2cccnc2Oc2ccc3nonc3c2)cc1`, the compound was called inactive in assay [1], in assay [2], in assay [3], in assay [4], in assay [5] and in [6]. Further, the compound was called inactive in assay [7], in assay [8], in [9], in assay [10], in [11] and in assay [12]. Further, the compound was called inactive in [13], in assay [14], in [15], in [17], in [18] and in assay [19]. Besides, the call in [20] was inactive.

Values taken from PubChem BioAssay (EPA / NIEHS).
